Data from the supplement of paper PMC10849652.
Targets with a hit are over-represented here; the source holds about 7,900 in all. About 0.6% of all pairs of compound and target were hits. Unmarked numbers belong to inactive results.

Assays:
Assay in all cases: log2 fold change, soluble protein after heating vs DMSO (PISA); higher = thermal stabilisation; K562 cells, 10 uM, 30 min; active = over 0.2 and 3.5 SD of the protein, either way, in both replicates (recomputed)
IRAK-1-4 Inhibitor I = compound: C1COCCN1CCN2C3=CC=CC=C3N=C2NC(=O)C4=CC(=CC=C4)[N+](=O)[O-] [IRAK-1-4 Inhibitor I]
Method in brief: (§1)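 K562 cells (2×10^6 cells/mL) were treated with 10 μM compound for 30 min, and aliquots were heated for 3 min over 48°C-58°C. Pooled aliquots were extracted in PBS with 0.5% NP-40 at 4°C, and the supernatant after 21,000xg for 90 min was measured by TMTpro 16plex LC-MS/MS with channel sums equalised. Reported thermal stability, relative to control samples and from duplicates, is a log2 fold change.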

ibrutinib = compound: C=CC(=O)N1CCC[C@@H](n2nc(-c3ccc(Oc4ccccc4)cc3)c3c(N)ncnc32)C1 [ibrutinib]
Method in brief: as §1

[1] = compound: CC(=O)c1cnc2ccc(-c3cc(Cl)c(O)c(Cl)c3)nc2c1N[C@H]1CC[C@H](CN(C)C)CC1
Method in brief: as §1

[2] = compound: CC(C)C1=C2N=C(C=C(N2N=C1)NCC3=CC=CC=C3)NCCCCCCN
Method in brief: as §1

pinometostat = compound: CC(C)N(C[C@H]1O[C@@H](n2cnc3c(N)ncnc32)[C@H](O)[C@@H]1O)[C@H]1C[C@@H](CCc2nc3cc(C(C)(C)C)ccc3[nH]2)C1 [pinometostat]
Method in brief: as §1

[3] = compound: CC1=C(C(CC(=O)N1)C2=CC=C(C=C2)C(F)(F)F)C(=O)NC3=C(C=C4C(=C3)C=NN4)F
Method in brief: as §1

[4] = compound: CC1=C(C2=C(C=C1)C(=O)C3=CC=CC=C3N2CCCN)C
Method in brief: as §1

[5] = compound: CC1=CC=C(C=C1)SC2=C3C=C(SC3=CN=C2)C(=O)N
Method in brief: as §1

[6] = compound: CC1=NC(=CC=C1)C2=C(N=C(N2)C(C)(C)C)C3=CC4=NC=CN=C4C=C3
Method in brief: as §1

vemurafenib = compound: CCCS(=O)(=O)Nc1ccc(F)c(C(=O)c2c[nH]c3ncc(-c4ccc(Cl)cc4)cc23)c1F [vemurafenib]
Method in brief: as §1

[7] = compound: CCCS(=O)(=O)Nc1ccc(F)c(C(=O)c2c[nH]c3ncc(Cl)cc23)c1F
Method in brief: as §1

[8] = compound: CCCc1cc(C)[nH]c(=O)c1CNC(=O)c1cc(-c2ccnc(N3CCN(C)CC3)c2)cc2c1cnn2C(C)C
Method in brief: as §1

givinostat = compound: CCN(CC)Cc1ccc2cc(COC(=O)Nc3ccc(C(=O)NO)cc3)ccc2c1 [givinostat]
Method in brief: as §1

barasertib = compound: CCN(CCCOc1ccc2c(Nc3cc(CC(=O)Nc4cccc(F)c4)[nH]n3)ncnc2c1)CCOP(=O)(O)O [barasertib]
Method in brief: as §1

ralimetinib = compound: CC(C)(C)Cn1c(N)nc2ccc(-c3[nH]c(C(C)(C)C)nc3-c3ccc(F)cc3)nc21 [ralimetinib]
Method in brief: as §1

[9] = compound: CC(C)(O)CC(=O)NCCn1ccc2ncnc(Nc3ccc(Oc4cccc(C(F)(F)F)c4)c(Cl)c3)c21
Method in brief: as §1

[10] = compound: CC(C)C[C@@H](C=O)NC(=O)[C@H](CC(C)C)NC(=O)[C@H](CC(C)C)NC(=O)OCc1ccccc1
Method in brief: as §1

[11] = compound: CC1=C(C=C(C=C1)NC(=O)C2=CC(=CC=C2)C(C)(C)C#N)NC3=CC4=C(C=C3)N=CN(C4=O)C
Method in brief: as §1

[12] = compound: CC1=C(C=C(C=C1)NC(=O)C2=CC(=CC=C2)N(C)C)NC(=O)C3=CC=C(C=C3)O
Method in brief: as §1

Nexturastat A = compound: CCCCN(Cc1ccc(C(=O)NO)cc1)C(=O)Nc1ccccc1 [Nexturastat A]
Method in brief: as §1

Sequence of UniProt Q86TA1 (Q86TA1 whole entry, looked up): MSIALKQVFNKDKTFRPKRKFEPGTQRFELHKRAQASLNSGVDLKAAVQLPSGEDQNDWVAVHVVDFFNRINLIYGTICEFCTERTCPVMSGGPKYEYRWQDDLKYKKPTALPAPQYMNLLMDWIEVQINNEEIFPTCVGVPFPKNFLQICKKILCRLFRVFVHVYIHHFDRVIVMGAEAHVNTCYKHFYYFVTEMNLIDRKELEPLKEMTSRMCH
Sequence of UniProt P30414 (P30414 whole entry, looked up): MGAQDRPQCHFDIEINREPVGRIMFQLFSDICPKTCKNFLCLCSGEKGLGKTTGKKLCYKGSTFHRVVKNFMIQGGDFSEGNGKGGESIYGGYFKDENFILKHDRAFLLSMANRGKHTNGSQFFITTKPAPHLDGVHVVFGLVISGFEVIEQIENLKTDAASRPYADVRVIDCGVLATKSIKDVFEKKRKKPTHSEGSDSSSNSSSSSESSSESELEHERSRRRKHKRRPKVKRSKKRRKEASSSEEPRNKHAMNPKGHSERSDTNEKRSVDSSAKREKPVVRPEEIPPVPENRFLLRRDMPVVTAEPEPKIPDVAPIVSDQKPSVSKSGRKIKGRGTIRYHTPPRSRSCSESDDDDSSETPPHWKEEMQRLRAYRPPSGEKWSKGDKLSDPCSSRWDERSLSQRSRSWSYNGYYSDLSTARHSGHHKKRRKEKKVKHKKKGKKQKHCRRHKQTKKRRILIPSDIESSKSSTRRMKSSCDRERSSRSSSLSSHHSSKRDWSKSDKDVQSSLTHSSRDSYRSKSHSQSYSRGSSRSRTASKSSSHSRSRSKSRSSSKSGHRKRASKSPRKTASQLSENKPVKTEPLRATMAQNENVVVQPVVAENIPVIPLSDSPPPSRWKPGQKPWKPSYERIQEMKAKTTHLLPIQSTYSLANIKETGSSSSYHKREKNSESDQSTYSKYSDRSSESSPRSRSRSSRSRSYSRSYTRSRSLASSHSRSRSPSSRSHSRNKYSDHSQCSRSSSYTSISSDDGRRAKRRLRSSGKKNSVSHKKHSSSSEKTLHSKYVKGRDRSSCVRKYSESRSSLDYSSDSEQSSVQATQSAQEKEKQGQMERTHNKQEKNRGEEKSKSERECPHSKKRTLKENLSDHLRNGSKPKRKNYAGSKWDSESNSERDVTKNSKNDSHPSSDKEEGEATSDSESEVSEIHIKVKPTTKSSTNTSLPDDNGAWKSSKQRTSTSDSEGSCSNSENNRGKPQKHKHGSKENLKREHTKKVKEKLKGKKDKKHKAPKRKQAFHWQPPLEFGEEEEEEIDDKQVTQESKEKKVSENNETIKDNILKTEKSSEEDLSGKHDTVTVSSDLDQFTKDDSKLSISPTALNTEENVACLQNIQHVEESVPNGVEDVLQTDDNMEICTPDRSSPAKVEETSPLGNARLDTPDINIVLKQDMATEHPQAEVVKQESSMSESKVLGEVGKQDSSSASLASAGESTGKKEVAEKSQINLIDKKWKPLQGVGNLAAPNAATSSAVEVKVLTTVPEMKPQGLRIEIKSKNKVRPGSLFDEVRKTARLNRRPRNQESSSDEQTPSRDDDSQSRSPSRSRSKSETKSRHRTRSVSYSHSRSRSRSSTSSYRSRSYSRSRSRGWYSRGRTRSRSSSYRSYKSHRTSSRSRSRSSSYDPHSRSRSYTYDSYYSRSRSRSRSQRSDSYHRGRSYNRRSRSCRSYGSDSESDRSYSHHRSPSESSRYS
Sequence of UniProt Q86VX9 (Q86VX9 whole entry, looked up): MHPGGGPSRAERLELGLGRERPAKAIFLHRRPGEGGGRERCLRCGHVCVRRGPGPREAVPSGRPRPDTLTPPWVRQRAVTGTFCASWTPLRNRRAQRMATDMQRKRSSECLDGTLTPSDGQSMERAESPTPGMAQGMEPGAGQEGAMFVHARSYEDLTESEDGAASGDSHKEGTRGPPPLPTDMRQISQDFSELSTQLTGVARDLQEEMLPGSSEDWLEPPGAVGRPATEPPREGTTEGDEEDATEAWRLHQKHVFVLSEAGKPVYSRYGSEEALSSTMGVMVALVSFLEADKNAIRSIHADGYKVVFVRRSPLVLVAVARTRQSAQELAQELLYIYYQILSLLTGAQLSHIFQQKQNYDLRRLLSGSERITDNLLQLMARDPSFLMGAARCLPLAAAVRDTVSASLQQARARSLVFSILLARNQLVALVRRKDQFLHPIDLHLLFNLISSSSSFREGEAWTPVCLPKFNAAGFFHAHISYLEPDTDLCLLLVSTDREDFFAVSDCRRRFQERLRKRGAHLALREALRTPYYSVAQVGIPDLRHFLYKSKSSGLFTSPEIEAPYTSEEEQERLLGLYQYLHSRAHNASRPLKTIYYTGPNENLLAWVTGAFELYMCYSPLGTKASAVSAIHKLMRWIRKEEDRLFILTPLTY
Sequence of UniProt Q70IA6 (Q70IA6 whole entry, looked up): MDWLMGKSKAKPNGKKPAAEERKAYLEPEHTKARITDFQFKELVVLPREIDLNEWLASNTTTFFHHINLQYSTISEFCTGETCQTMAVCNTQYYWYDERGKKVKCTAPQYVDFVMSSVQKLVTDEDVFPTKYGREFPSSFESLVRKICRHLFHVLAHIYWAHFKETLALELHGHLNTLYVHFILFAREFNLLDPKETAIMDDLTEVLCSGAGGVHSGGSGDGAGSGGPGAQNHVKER
Sequence of UniProt Q86UD1 (Q86UD1 whole entry, looked up): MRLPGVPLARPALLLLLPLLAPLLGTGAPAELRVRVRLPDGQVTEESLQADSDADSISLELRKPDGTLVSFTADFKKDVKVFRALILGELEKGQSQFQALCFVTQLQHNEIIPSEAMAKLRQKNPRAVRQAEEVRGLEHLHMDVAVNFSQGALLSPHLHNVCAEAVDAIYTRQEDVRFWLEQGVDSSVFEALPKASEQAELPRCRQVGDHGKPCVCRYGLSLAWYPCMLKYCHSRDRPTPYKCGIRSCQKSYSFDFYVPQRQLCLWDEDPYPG
Sequence of UniProt O75052 (O75052 whole entry, looked up): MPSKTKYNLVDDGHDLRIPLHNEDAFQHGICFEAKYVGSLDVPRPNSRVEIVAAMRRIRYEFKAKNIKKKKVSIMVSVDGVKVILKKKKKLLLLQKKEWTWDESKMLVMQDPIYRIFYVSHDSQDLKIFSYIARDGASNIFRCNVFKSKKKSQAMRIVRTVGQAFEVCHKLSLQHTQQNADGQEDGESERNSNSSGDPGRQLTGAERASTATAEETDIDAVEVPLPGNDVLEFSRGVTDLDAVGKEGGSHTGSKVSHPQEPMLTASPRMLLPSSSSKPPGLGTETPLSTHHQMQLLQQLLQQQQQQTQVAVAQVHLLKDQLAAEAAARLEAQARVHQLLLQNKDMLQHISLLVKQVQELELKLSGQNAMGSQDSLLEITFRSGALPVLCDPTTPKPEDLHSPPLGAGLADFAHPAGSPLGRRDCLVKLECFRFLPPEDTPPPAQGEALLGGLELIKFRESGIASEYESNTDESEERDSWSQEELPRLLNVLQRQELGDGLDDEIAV
Sequence of UniProt Q9UHC9 (Q9UHC9 whole entry, looked up): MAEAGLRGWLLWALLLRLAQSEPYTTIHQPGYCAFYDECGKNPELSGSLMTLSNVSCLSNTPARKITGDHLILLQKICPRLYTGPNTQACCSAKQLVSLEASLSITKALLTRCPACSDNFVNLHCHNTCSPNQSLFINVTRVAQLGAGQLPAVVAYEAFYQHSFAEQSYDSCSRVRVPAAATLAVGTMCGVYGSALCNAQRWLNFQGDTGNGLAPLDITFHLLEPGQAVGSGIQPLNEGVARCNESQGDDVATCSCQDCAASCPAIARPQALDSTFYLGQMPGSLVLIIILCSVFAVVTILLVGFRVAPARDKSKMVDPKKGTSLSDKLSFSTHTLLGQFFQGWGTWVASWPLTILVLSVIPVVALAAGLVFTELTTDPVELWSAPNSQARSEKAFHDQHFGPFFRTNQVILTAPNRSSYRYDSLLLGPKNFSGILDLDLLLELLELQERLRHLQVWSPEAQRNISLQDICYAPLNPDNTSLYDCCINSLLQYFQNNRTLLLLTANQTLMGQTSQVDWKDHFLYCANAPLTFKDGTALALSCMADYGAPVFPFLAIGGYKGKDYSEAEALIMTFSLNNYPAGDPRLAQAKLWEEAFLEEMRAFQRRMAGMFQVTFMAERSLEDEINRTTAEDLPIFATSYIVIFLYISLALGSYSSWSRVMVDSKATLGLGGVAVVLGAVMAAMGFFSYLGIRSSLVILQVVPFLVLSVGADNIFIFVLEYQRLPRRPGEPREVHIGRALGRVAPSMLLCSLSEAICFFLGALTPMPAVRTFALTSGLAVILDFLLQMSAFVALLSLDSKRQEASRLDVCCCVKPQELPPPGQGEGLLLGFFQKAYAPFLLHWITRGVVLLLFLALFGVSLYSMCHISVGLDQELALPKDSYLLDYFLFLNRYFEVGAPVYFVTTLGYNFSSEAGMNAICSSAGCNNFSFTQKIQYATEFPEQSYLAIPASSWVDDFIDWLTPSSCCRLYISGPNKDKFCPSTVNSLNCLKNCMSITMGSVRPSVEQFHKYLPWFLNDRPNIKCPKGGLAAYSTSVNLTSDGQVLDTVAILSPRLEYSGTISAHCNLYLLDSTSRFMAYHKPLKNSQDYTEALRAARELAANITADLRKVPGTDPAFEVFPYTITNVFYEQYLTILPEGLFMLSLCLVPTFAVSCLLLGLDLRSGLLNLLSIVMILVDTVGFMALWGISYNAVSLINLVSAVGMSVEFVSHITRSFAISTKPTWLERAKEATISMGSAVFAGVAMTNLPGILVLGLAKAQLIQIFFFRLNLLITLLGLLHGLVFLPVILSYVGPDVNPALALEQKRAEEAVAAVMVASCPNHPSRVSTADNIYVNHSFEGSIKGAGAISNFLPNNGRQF
Sequence of UniProt P0C024 (P0C024 whole entry, looked up): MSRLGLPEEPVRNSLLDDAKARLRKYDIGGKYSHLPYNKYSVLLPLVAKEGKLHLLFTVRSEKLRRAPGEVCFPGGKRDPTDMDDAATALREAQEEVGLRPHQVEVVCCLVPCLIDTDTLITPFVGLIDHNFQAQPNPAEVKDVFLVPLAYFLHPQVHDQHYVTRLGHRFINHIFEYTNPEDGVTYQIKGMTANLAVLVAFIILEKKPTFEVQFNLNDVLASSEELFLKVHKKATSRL

Target | log2 fold change (IRAK-1-4 Inhibitor I) | log2 fold change (ibrutinib) | log2 fold change [1] | log2 fold change [2] | log2 fold change (pinometostat) | log2 fold change [3] | log2 fold change [4] | log2 fold change [5] | log2 fold change [6] | log2 fold change (vemurafenib) | log2 fold change [7] | log2 fold change [8] | log2 fold change (givinostat) | log2 fold change (barasertib) | log2 fold change (ralimetinib) | log2 fold change [9] | log2 fold change [10] | log2 fold change [11] | log2 fold change [12] | log2 fold change (Nexturastat A)
MOB3B (UniProt Q86TA1) | -0.26 | -0.001 | -0.026 | -0.169 | -0.056 | -0.116 | 0.024 | -0.147 | -0.033 | 0.137 | -0.272 | 0.039 | 0.174 | 0.018 |  |  |  |  |  | 
P4HA2 (UniProt O15460) | -0.072 | 0.168 |  | -0.017 | 0.06 | 0.039 | 0 | 0.033 | -0.102 | -0.093 | -0.038 | 0.043 | 0.058 | 0.101 | 0.038 | 0.045 | 0.062 | -0.038 | -0.014 | 0.402
MLH1 (UniProt P40692) |  | -0.018 | -0.112 |  |  |  | 0.008 | 0.023 |  |  | 0.276 | 0.584 (active) |  | 0.11 |  | -0.347 |  |  |  | -0.014
MYSM1 (UniProt Q5VVJ2) | -0.264 | 0.291 |  |  | 0.153 |  |  |  | 0.006 |  |  |  |  | -0.114 | -0.022 |  | -0.061 | 0.067 | -0.298 | 
NA, A0A1W2PSA9 |  |  | -0.13 |  |  |  | -0.27 |  |  |  |  |  |  |  | 0.004 |  | 0.122 |  | 0.108 | 
NIPSNAP3B (UniProt Q9BS92) | 0.048 | 0.082 | 0.026 | 0.045 | 0.056 | 0.07 | 0.049 | 0.049 | 0.023 | 0.065 | 0.016 | -0.001 | -0.088 | 0.016 |  |  |  | -0.133 |  | 
MOB2 isoform 3 (UniProt Q70IA6) |  | -0.061 |  | -0.01 |  | -0.037 | 0.106 | 0.081 |  |  | 0.018 | 0.163 | 0.061 | -0.121 | 0.039 | -0.15 | -0.021 |  | -0.039 | -0.149
NOS1AP (UniProt O75052) |  | -0.061 |  | -0.026 |  |  | 0.154 | 0.08 |  | -0.335 | -0.161 | 0.101 | -0.117 | 0.046 | 0.07 | -0.073 | 1.38 (active) |  | -0.016 | -0.058
MTHFD1, A0A384N5Y3 |  | 0.002 | -0.085 |  |  | -0.024 | 0.049 | -0.055 |  | 0.088 | 0.058 | -0.035 |  | 0.044 | 0 | -0.034 | -0.008 | 0.036 | -0.107 | 0.013
NAP1L1 (UniProt B7Z9C2) | -0.147 | -0.04 | -0.058 | 0.359 | -0.052 | 0.111 |  |  | 0.14 | -0.304 |  | -0.109 | -0.053 | -0.002 |  |  |  |  |  | 
NCOA5 (UniProt Q9HCD5) | -0.136 |  |  | -0.194 | 0.048 | 0.082 |  | 0.099 | -0.315 |  | -0.096 |  | 0.08 |  | -0.012 |  | 0.055 | 0.076 | 0.134 | 
NPC1L1 (UniProt Q9UHC9) | 0.014 | 0.047 | -0.008 |  | -0.136 | -0.614 | 0.085 | 0.152 | 0.02 | -0.213 | -0.109 | 0.012 |  | -0.037 |  |  |  | -0.014 |  | 
MORC2 (UniProt Q9Y6X9) | -0.292 | 0.042 | -0.201 | -0.084 | 0.038 |  |  | -0.059 | 0.047 |  | 0.208 | 0.231 | 0.026 | -0.002 |  | -0.074 |  |  |  | -0.046
NEU3 isoform 2 (UniProt Q9UQ49) |  |  |  | -0.984 (active) |  |  |  | -0.112 |  |  | 0.133 |  | 0.189 |  |  |  |  | 0.022 |  | 
ORC3 (UniProt Q9UBD5) |  |  | -0.031 |  |  |  |  |  |  |  |  |  |  |  |  |  |  |  |  | 
MYLK (UniProt Q15746) | -0.051 | -0.101 |  | -0.207 | -0.051 | -0.269 | -0.136 | -0.013 | 0.202 | 0.081 | -0.01 | -0.154 | -0.132 | 0.032 | 0.524 |  | -0.181 | 0.832 (active) | 0.108 | 
OSBPL2 (UniProt Q9H1P3) |  |  |  |  |  |  |  | -0.203 |  |  | 0 | -0.264 |  |  |  |  |  |  |  | 
MON1A (UniProt Q86VX9) | -0.005 | 0.231 |  | -0.151 | 0.002 | 0.049 | 0.129 | -0.061 | 0.061 |  | -0.011 | 0.009 | 0.008 | 0.065 | -0.213 | -0.012 | 0.032 | 0.055 | 0.004 | 0.015
OAF (UniProt Q86UD1) |  |  |  | 0.009 |  |  |  |  |  |  |  | -0.346 | -0.071 |  | -0.041 |  | -0.013 | -0.005 | -0.119 | 
OXR1 isoform 2 (UniProt Q8N573) | -0.044 |  | -0.123 |  | 0.066 | -0.028 | 0.031 | 0.008 | -0.071 | 0.126 | 0.027 |  |  |  | -0.088 | -0.118 | 0.119 |  | -0.007 | 0
NEK3 (UniProt P51956) | 0.104 |  | -0.184 | 0.127 | -0.015 | -0.028 | 0.018 | 0.052 | -0.108 | 0.089 | -0.123 | -0.063 | -0.013 |  | -0.168 | -0.015 | 0.098 | 0.058 | -0.055 | -0.033
MSANTD2 (UniProt Q6P1R3) |  |  |  |  |  |  | 0.012 |  |  | -0.062 |  |  |  |  |  | 0.047 |  | -0.024 |  | 0.239
NUDT7 (UniProt P0C024) | -0.02 | 0.205 |  | 0 | -0.231 | 0.129 | 0.039 |  | 0.197 |  |  |  | 0.017 | 0.666 (active) | -0.52 | -0.467 | 0.207 | 0.016 | -0.021 | 0.014
NKTR (UniProt P30414) |  | -0.191 |  | 0.084 |  |  |  | -0.041 |  |  | -0.4 | -0.045 | 0.532 | 0.042 |  |  |  |  |  | 
NUDT6 (UniProt P53370) | -0.143 |  |  | -0.033 | 0.071 | -0.161 | 0.283 | 0.064 | 0.075 | 0.002 | -0.037 | -0.092 | -0.027 |  | 0.183 | -0.106 | 0.035 |  | 0.049 | -0.119
PACRGL (UniProt Q8N7B6) |  |  |  |  |  |  |  |  |  |  |  |  |  |  |  |  |  | 0.01 |  | 
NASP isoform 2 (UniProt P49321) |  |  |  |  |  |  |  |  |  |  |  | 1.06 |  |  |  |  |  |  |  | 
